Data as given in PubChem BioAssay (NCATS).
Records with an inconclusive call do not appear. Calls of active or inactive are those of the source. Unless noted, calls come from the whole dose curve; as a rule, active = well fitted curve in the direction sought with a large enough effect; inconclusive = small, poorly fitted or top-dose-only effect, or another doubt; inactive = no such curve, though single readings can be large; an effect the other way counts as inactive or inconclusive.

Key:
[1] = AP1 Signaling Pathway (AID 357; active = well fitted curve in either direction with a large enough effect, not every such curve was filed as active;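 note: ME-180 reporter cells stimulated with EGF at its EC50 level; % is set by controls: 0 for no effect and ±100 for the full control effect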); conditions: ME-180 AP-1-bla reporter, EGF-induced, beta-lactamase ratio, 5 h; at 7.69 µM (top of the series) unless noted
In short: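 A ratiometric CCF4 readout (405 nm excitation; 460 and 530 nm emission) quantified AP-1-driven beta-lactamase in ME-180 cells after 5 h with compound and EC50 EGF; AC50 values were derived for activators and inhibitors.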

[2] = NFAT Signaling Pathway (AID 444; active = well fitted curve in either direction with a large enough effect, not every such curve was filed as active;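 note: carbachol stimulus at about its EC50 of 1 µM final; % is set by controls: 0 for no effect and ±100 for the full control effect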); conditions: Jurkat NFAT-bla M1, carbachol, beta-lactamase ratio, 5 h; at 7.69 µM (top of the series) unless noted
In short: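 Jurkat cells with NFAT-driven β-lactamase reporter and co-expressed M1 receptor, stimulated with carbachol (final 1 uM, ~EC50), compound titration, 5 h at 37 °C. CCF4 loaded 1 h at RT; 460/530 nm ratio gave %activity and AC50.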

[3] = Stat Signaling Pathway (AID 446; active = well fitted curve in either direction with a large enough effect, not every such curve was filed as active;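 note: ME-180 cervical cancer cells given 40 pM IL-6 alongside compound; SIE-controlled beta-lactamase reporter measured as 460/530 nm FRET emission ratio; % is set by controls: 0 for no effect and ±100 for the full control effect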); conditions: ME-180 SIE beta-lactamase reporter, IL-6 stimulated, 5 h; at 7.69 µM (top of the series) unless noted
In short: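 Emission at 460 and 530 nm (excitation 405 nm) reports SIE-controlled beta-lactamase in ME-180 cells. Cells received compound with 40 pM IL-6 for 5 hrs at 37 C; data scaled between 300 pM IL-6 and 125 nM JAK-inhibitor controls.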

[4] = molecular target: Glucocorticoid receptor (Homo sapiens) (UniProt P04150); assay: GR-GFP Redistribution (AID 450;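 active = compounds whose dose series gives a full or clear partial fitted curve of increased nuclear translocation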; note: potency is the fitted concentration of half-maximal effect); conditions: U2OS GR-GFP nuclear translocation, laser cytometry, 2 h
Chain of Glucocorticoid receptor (Homo sapiens) (P04150 whole entry, looked up, the tested form may be a part): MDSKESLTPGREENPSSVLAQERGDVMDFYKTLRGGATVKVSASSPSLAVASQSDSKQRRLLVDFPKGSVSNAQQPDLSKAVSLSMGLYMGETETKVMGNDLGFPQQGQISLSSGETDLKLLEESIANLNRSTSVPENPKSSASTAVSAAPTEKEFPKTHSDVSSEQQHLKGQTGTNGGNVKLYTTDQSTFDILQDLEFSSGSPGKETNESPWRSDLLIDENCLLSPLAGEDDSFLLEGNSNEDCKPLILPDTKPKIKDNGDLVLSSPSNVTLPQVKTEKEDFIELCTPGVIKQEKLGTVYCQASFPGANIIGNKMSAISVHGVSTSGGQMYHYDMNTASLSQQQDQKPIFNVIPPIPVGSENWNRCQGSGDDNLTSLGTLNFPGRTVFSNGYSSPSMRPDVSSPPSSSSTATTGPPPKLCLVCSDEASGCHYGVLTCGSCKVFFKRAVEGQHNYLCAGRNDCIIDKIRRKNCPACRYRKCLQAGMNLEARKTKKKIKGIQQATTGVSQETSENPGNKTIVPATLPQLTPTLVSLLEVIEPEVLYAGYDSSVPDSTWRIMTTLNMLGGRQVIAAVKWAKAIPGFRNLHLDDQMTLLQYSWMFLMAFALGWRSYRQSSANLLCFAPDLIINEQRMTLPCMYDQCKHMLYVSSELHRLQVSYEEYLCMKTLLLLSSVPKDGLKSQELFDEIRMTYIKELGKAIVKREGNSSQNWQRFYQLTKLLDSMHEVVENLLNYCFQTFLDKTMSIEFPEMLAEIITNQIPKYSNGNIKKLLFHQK

[5] = molecular target: Glucocorticoid receptor (Homo sapiens) (UniProt P04150); assay: GR-EFC Redistribution (AID 451; calls by dose curve; note: potency is the fitted concentration of half-maximal effect); conditions: CHO-K1 GR-EFC translocation, beta-gal luminescence, 2 h
In short: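 CHO-K1 cells expressing nuclear EA and GR-ED fragments of b-gal; compounds titrated up to 46 uM final, 2 h at 37 C. GR nuclear translocation read as complemented b-gal luminescence after 1 h RT detection.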

[6] = molecular target: Mitogen-activated protein kinase 10 (Mus musculus) (UniProt Q61831); assay: JNK3 AlphaScreen Assay (AID 530; active = well fitted curve in either direction with a large enough effect, not every such curve was filed as active;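 note: kinase came from lysate of stimulated human HepG2 cells; signal reports phosphorylation of biotinylated GST-cJun 1-79 at Ser73 with 10 µM ATP; % is set by controls: 0 for no effect and ±100 for the full control effect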); conditions: JNK3 lysate, c-Jun phosphorylation; series mostly up to 57.1 µM
In short: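 HepG2 lysate (IL-1b/TNFa pre-activated) + biotin-GST-cJun 1-79 + anti-pSer73 cJun; cpd titration, 15 min RT; ATP 10 uM start; Tris pH 7.6, MgCl2, DTT, vanadate; beads in EDTA buffer; AlphaScreen.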

[7] = molecular target: 3',5'-cyclic-AMP phosphodiesterase 4B (Homo sapiens) (UniProt Q07343); assay: qHTS Assay for Inhibitors of PDE-IV (AID 607; active = well fitted activation curve with a large enough effect in the main read-out, with a control signal flat, not every such curve was filed as active; note: % of control where 0% means no effect); conditions: HEK293 ACTOne CNG channel cells, membrane potential fluorescence; series mostly up to 22.9 µM
Chain of 3',5'-cyclic-AMP phosphodiesterase 4B (Homo sapiens) (Q07343 whole entry, looked up): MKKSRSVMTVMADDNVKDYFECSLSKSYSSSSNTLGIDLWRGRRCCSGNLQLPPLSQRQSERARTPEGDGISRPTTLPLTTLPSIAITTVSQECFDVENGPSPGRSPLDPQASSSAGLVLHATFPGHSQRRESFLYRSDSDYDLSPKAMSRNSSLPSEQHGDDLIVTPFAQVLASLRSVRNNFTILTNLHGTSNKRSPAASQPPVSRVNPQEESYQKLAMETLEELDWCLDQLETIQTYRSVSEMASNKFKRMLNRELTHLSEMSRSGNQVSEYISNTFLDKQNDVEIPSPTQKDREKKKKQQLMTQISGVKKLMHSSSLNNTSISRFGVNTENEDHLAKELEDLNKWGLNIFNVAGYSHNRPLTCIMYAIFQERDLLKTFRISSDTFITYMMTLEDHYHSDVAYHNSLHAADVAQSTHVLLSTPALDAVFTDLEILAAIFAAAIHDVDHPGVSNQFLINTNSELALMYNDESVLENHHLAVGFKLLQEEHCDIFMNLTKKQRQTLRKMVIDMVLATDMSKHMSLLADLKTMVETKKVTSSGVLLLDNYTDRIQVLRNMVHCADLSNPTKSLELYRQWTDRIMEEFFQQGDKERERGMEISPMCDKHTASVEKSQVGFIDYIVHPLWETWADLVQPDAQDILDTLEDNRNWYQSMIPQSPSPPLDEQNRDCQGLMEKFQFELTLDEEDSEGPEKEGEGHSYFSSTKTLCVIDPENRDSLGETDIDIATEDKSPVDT
In short: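 The readout is membrane depolarisation from a cAMP-sensing CNG channel, detected with a potential dye at ex 535/em 590. Cells were HEK293-derived (endogenous PDE-IV) at 1000 cells/well, titrated up to 22.9 uM final.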

[8] = qHTS Assay for Lipid Storage Modulators (AID 1519; calls by dose curve); conditions: Drosophila S3 cells, BODIPY lipid droplet/cell ratio, laser cytometry, cells loaded with oleic acid; for activity change, negative = inhibition: at 57.5 µM (top of the series)
In short: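 Cells seeded at 5,000 per well were treated with compounds over a concentration series and loaded with oleic acid (400 uM, as added). Lipid droplet fluorescence (488 nm excitation, 500-530 nm channel) was read by laser-scanning cytometry and normalized to 20 uM Triacsin C.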

[9] = molecular target: Dual specificity protein kinase CLK4 (Homo sapiens) (UniProt Q9HAZ1); assay: qHTS Assay for Inhibitors of CDC-like Kinase 4 (Kinase-Glo Assay) (AID 1770); conditions: recombinant Clk4, Kinase-Glo ATP depletion luminescence; series mostly up to 66.7 µM; note: nearly all actives have a fitted effect of over 65% in size; note: potency is the fitted concentration of half-maximal effect
Chain of Dual specificity protein kinase CLK4 (Homo sapiens) (Q9HAZ1 whole entry, looked up): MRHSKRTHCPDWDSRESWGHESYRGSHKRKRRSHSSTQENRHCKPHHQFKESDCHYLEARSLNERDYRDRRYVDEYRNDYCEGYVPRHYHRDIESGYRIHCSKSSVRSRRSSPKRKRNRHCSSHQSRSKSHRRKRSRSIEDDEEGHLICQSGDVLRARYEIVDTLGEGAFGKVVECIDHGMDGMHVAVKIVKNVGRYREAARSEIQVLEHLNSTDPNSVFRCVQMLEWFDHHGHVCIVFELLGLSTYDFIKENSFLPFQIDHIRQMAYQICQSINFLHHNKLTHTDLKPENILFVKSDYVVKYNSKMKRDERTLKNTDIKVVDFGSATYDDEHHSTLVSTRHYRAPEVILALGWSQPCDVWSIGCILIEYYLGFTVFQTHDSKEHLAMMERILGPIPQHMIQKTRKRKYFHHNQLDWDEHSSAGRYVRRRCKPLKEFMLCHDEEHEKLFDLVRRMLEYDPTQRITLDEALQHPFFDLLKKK
In short: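 Recombinant human Clk4 (25 nM) phosphorylated RS repeat peptide (100 uM) with 1 uM ATP in Tris pH 7.5/MgCl2/EGTA/DTT/Triton buffer for 4.5 h at room temperature. Residual ATP was quantified by Kinase-Glo luciferase luminescence.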

[10] = molecular target: Dual specificity protein kinase CLK4 (Homo sapiens) (UniProt Q9HAZ1); assay: qHTS Assay for Inhibitors of CDC-like Kinase 4 (ADP-Glo Assay) (AID 1771); conditions: recombinant CLK4, ADP-Glo luminescence; series mostly up to 80 µM; note: nearly all actives have a fitted effect of over 70% in size; note: potency is the fitted concentration of half-maximal effect
In short: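 25 nM Clk4, 100 uM RS peptide, 1 uM ATP (final); 2 mM MgCl2, 0.5 mM EGTA, 2.5 mM DTT, 0.01% Triton X-100; 1 hr RT. ADP-Glo readout: ATP depletion 45 min, conversion/luciferase 30 min, luminescence.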

[11] = molecular target: Ubiquitin carboxyl-terminal hydrolase 1 (Homo sapiens) (UniProt O94782); assay: Inhibitors of USP1/UAF1: Pilot qHTS (AID 504865); conditions: purified USP1/UAF1, Ub-rhodamine cleavage fluorescence; series mostly up to 54.9 µM;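 note: rhodamine fluorescence freed from ubiquitin-rhodamine substrate followed over time; top concentration of the series differs between compounds; % is set by controls: 0 for no effect and ±100 for the full control effect; nearly all actives have a fitted effect of over 35% in size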
Chain of Ubiquitin carboxyl-terminal hydrolase 1 (Homo sapiens) (O94782 whole entry, looked up): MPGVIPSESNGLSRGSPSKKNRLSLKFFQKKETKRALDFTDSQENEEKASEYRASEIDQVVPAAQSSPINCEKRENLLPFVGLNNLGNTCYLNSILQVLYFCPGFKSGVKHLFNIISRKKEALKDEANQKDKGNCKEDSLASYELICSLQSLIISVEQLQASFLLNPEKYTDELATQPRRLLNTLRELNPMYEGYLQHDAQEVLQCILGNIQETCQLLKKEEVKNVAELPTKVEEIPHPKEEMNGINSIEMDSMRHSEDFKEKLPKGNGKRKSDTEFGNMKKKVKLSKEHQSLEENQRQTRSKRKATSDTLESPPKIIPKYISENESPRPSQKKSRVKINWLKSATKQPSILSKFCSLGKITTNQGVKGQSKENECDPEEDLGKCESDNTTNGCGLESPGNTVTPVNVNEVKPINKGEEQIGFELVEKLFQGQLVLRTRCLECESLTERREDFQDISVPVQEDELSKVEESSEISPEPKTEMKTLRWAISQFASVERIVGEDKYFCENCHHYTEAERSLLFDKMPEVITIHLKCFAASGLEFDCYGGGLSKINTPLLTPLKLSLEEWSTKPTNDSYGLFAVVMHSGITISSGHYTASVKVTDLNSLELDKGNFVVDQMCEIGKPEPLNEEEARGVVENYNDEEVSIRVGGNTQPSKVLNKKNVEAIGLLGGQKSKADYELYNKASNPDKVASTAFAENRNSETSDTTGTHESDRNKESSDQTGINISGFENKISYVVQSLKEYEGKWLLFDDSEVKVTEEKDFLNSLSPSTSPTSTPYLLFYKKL
In short: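 USP1/UAF1 complex (1nM) preincubated with compound 15 min at room temperature, then Ub-Rho substrate (150nM final) added. Fluorescence read kinetically at 480/540 nm, 6 reads every 60 seconds. Buffer: 50mM HEPES pH 7.8, 0.5mM EDTA, 0.1 mg/ml BSA, 1mM TCEP, 0.01% Tween-20.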

[12] = Primary qHTS for small molecule stabilizers of the endoplasmic reticulum resident proteome: Secreted ER Calcium Modulated Protein (SERCaMP) assay (AID 1508630); conditions: SH-SY5Y GLuc-SERCaMP (Gaussia luciferase released on ER calcium loss) secretion, thapsigargin, luminescence; series mostly up to 38.4 µM; note: % is set by controls: 0 for no effect and ±100 for the full control effect
In short: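 The SH-SY5Y reporter protocol was run at 3 concentrations up to 38.3 uM (primary) or 11 concentrations (follow-up): 16 h compound, 100 nM thapsigargin for 4 h, then extracellular luciferase luminescence.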

[13] = molecular target: Lysosomal acid glucosylceramidase (Homo sapiens) (UniProt P04062); assay: Glucocerebrosidase-p2 (AID 348; in the data active = potency below about 10 µM; note: potency is the fitted concentration of half-maximal effect); conditions: purified GBA, blue fluorogenic substrate, 40 min
Chain of Lysosomal acid glucosylceramidase (Homo sapiens) (P04062 whole entry, looked up): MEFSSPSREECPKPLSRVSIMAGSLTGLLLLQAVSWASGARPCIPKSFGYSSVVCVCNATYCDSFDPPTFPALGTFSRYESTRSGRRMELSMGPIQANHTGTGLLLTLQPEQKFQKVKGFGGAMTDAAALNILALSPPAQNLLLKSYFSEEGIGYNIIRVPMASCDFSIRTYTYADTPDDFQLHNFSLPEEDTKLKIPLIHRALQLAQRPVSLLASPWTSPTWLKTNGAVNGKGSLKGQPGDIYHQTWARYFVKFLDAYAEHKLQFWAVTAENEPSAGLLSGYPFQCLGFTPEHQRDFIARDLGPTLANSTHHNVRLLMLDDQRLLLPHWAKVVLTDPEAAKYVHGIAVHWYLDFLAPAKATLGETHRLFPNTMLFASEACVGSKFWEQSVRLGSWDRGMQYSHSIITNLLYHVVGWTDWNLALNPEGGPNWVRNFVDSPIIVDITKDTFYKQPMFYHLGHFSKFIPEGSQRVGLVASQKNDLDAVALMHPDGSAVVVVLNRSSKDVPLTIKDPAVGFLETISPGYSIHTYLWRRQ
In short: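 Normal human glucocerebrosidase (0.2 nM) with blue fluorogenic substrate (80 uM final) in citrate/phosphate pH 5.9 with 10mM sodium taurocholate, 0.01% tween-20; 40 min RT, NaOH/glycine stop; fluorescence Ex 365/Em 440; AC50 from a titration from 0.6 nM upwards.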

[14] = molecular target: Cytochrome P450 1A2 (Homo sapiens) (UniProt P05177); assay: p450-cyp1a2 (AID 410; calls by dose curve; note: potency is the fitted concentration of half-maximal effect;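 for activity change, negative = inhibition: -100% = full effect of reference inhibitor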); conditions: recombinant CYP1A2, luciferin-ME demethylation, luminescence; series mostly up to 57 µM
Chain of Cytochrome P450 1A2 (Homo sapiens) (P05177 whole entry, looked up): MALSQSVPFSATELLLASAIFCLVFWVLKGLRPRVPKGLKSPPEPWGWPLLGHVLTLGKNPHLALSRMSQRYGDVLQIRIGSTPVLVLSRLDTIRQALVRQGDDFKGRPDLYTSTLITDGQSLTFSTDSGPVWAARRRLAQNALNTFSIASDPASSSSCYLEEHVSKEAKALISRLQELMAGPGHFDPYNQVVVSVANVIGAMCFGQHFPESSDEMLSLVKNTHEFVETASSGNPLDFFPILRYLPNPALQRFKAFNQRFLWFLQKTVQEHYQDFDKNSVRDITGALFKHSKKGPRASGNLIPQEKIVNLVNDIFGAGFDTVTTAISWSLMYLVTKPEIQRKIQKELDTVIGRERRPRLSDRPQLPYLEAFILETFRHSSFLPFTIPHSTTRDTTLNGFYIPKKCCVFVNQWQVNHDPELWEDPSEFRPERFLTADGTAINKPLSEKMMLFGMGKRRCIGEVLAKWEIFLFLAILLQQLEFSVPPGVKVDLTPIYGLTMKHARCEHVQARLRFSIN
In short: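 20nM CYP1A2, 100uM Luciferin-ME (=Km), 100mM KPO4; cpd 10 min RT; +NADPH regen, 60 min RT; stop/detect 20 min; luminescence. Normalized to furafylline 57 uM = full inhibition.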

[15] = molecular target: Cytochrome P450 3A4 (Homo sapiens) (UniProt P08684); assay: qHTS Assay for Activators of Cytochrome P450 3A4 (AID 885); conditions: recombinant CYP3A4, Luciferin-PPXE luminescence, 60 min; series mostly up to 57.1 µM; note: nearly all actives have a fitted effect of over 65% in size
Chain of Cytochrome P450 3A4 (Homo sapiens) (P08684 whole entry, looked up): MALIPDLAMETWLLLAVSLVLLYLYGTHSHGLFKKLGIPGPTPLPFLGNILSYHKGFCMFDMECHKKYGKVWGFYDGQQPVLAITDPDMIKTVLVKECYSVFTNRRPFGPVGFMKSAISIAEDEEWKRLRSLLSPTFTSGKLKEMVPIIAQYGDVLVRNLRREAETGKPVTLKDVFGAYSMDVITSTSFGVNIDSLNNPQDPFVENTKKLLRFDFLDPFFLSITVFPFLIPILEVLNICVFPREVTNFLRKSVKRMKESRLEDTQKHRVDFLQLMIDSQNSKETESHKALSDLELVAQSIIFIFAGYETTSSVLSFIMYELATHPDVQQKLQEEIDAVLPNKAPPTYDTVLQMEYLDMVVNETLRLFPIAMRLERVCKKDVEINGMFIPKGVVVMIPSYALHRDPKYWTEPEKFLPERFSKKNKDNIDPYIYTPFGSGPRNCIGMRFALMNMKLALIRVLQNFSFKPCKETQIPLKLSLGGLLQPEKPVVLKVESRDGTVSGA
In short: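 Activators are scored by enhanced luminescence from CYP3A4 conversion of luciferin-PPXE (25uM, equal to KM) to luciferin, after 60 min at RT with an NADPH-regenerating system.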

[16] = molecular target: Cytochrome P450 2C19 (Homo sapiens) (UniProt P33261); assay: qHTS Assay for Inhibitors and Substrates of Cytochrome P450 2C19 (AID 899); conditions: recombinant CYP2C19, luciferin-H EGE luminescence; series mostly up to 57.1 µM; note: % is set by controls: 0 for no effect and ±100 for the full control effect; nearly all actives have a fitted effect of over 60% in size
In short: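 Signal comes from luciferase acting on luciferin released by CYP2C19-mediated hydroxylation of Luciferin-H EGE, 10uM (KM). Assay mix: 5nM enzyme, 50mM KPO4; 60 min at 37C with NADPH regeneration. Data normalized against 57uM ketoconazole.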

[17] = qHTS Assay for Identification of Small Molecule Agonists for Hypoxia Response Element Signaling Pathway (AID 914; active = well fitted activation curve with a large enough effect in the signal ratio, with a control signal flat, not every such curve was filed as active; the % refers to the signal ratio; note: potency is the fitted concentration of half-maximal effect); conditions: ME-180 (cervical carcinoma) HRE-bla reporter, beta-lactamase ratio, CoCl2, 17 h; activation: stronger effect = higher value
In short: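 Positive modulation of EC50 CoCl2-induced hypoxia response element signaling is measured in ME-180 cells with a beta-lactamase reporter. Compounds are titrated, incubation runs 17 hours, and %Activity derives from the blue/green ratio.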

[18] = molecular target: Cytochrome P450 2C9 (Homo sapiens) (UniProt P11712); assay: qHTS Assay for Inhibitors and Substrates of Cytochrome P450 2C9 (AID 883); conditions: recombinant CYP2C9, luciferin-H luminescence, 60 min; series mostly up to 57.1 µM; note: % is set by controls: 0 for no effect and ±100 for the full control effect; nearly all actives have a fitted effect of over 60% in size
Chain of Cytochrome P450 2C9 (Homo sapiens) (P11712 whole entry, looked up): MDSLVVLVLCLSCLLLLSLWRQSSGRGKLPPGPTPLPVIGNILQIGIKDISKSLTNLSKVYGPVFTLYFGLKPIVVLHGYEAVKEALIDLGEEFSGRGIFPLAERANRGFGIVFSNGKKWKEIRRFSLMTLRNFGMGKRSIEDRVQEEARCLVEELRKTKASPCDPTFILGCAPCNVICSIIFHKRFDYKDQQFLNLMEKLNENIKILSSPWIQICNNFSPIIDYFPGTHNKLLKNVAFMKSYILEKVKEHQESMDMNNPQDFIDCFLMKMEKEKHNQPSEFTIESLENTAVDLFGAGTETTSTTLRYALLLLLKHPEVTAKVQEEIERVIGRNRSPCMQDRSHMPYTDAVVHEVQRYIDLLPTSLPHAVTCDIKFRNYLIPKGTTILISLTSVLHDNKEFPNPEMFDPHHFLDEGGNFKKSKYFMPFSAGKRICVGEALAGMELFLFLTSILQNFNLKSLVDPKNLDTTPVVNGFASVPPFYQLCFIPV
In short: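 Signal: luciferase luminescence reporting luciferin produced by CYP2C9. Conditions: 10nM enzyme, Luciferin-H 100uM at KM, 25mM KPO4, 37C, 60 min NADPH-driven reaction. Reference: 57uM sulphaphenazole as 100% inhibition.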

[19] = measured here: cell count channel max response
[20] = measured here: lipid channel max response

Row | SMILES | activity change, negative = inhibition [1] | activity change, negative = inhibition [2] | activity, negative = inhibition [3] | Potency [4] | Potency [5] | outcome [6] | Potency [7] | activity change, negative = inhibition [8] | max response [8, 19] | max response [8, 20] | Potency [9] | Potency [10] | Potency [11] | Potency [12] | Potency [13] | Potency [14] | Potency [15] | Potency [16] | Potency [17] | Potency [18]
1 | Cc1cnc(CNc2cc(-c3cccc(NS(C)(=O)=O)c3)ncn2)cn1 | 20.7% (inactive) | -0.447% (inactive) | -0.385% (inactive) | > 46 µM (inactive) | > 46 µM (inactive) | inactive | inactive | 5.3% (inactive) | 37.3% | 40.2% | 25.1 µM (active) | 15.8 µM (active) | inactive | inactive |  |  |  |  |  | 
2 | CN(C)c1ccc(-c2ccc3ncnc(-n4ccnc4)c3c2)cc1 |  |  | -10% (inactive) | > 46 µM (inactive) | > 46 µM (inactive) | inactive | inactive | 7.19% (inactive) | 4.81% | 9.84% | 3.16 µM (active) | 4.47 µM (active) | inactive | inactive | > 11.4 µM (inactive) | 0.316 µM (active) | inactive |  |  | 
3 | CS(=O)(=O)Nc1cccc(-c2ccc3ncnc(NCCN4CCOCC4)c3c2)c1 | -17.6% (inactive) |  | 2.22% (inactive) | > 46 µM (inactive) | > 46 µM (inactive) | inactive | inactive | -0.458% (inactive) | -4.37% | -8.3% | 8.91 µM (active) | 8.91 µM (active) | inactive | inactive | > 11.4 µM (inactive) | 25.1 µM (active) | inactive |  |  | 
4 | COc1cccc(-c2cncnc2NC2CCNCC2)c1 | -6.98% (inactive) | 9.29% (inactive) | 13.9% (inactive) | > 46 µM (inactive) | > 46 µM (inactive) | inactive | inactive | 2.06% (inactive) | 12.6% | 15.6% | inactive | inactive | inactive | inactive | > 11.4 µM (inactive) | inactive |  | inactive |  | 
5 | CN1CCN(c2ncncc2-c2ccc(C(=O)N(C)C)cc2)CC1 | 14.8% (inactive) | 4.17% (inactive) |  | > 46 µM (inactive) | > 46 µM (inactive) | inactive | inactive | 1.02% (inactive) | 12.3% | 11.3% | inactive | inactive | inactive | inactive | > 11.4 µM (inactive) | 15.8 µM (active) | inactive |  |  | 
6 | CN1CCN(c2ncc3nc(-c4cccc(C#N)c4)c(=O)n(Cc4ccc(F)cc4)c3n2)CC1 |  |  |  | > 9.22 µM (inactive) | > 46 µM (inactive) | inactive | inactive | -3.63% (inactive) | 1.09% | -4.23% | inactive | inactive | inactive | inactive | > 11.4 µM (inactive) | inactive | inactive |  | 3.16 µM (active) | 
7 | COc1cccc(Cn2c(=O)cnc3cncnc32)c1 | 13.8% (inactive) | -18.4% (inactive) | -2.31% (inactive) | > 9.22 µM (inactive) | > 46 µM (inactive) | inactive |  | 1.18% (inactive) | 17.1% | 17.8% | 15.8 µM (active) | 28.2 µM (active) | inactive | inactive | > 11.4 µM (inactive) | 15.8 µM (active) | inactive |  |  | 
8 | CCNc1ncc2ncc(=O)n(C3CC3)c2n1 | -20.4% (inactive) | -6.86% (inactive) | -6.01% (inactive) | > 9.22 µM (inactive) | > 46 µM (inactive) | inactive |  | 3.55% (inactive) | 13.3% | 13.9% | 14.1 µM (active) | 11.2 µM (active) | inactive | inactive | > 11.4 µM (inactive) | 3.16 µM (active) |  |  |  | inactive
9 | CCNc1ncc2nc(-c3cccs3)c(=O)n(C)c2n1 |  |  |  | > 9.22 µM (inactive) | > 46 µM (inactive) | inactive | inactive | -12.5% (inactive) | 3.66% | -11.1% | inactive | inactive | inactive | inactive |  | 1.58 µM (active) | inactive |  | 3.16 µM (active) | 
10 | COc1ccc(-c2nc3cnc(Nc4cccc(OC)c4)nc3n(C3CC3)c2=O)cc1 | -4.98% (inactive) | -8.58% (inactive) | 25.2% (inactive) | > 9.22 µM (inactive) | > 46 µM (inactive) | inactive | inactive | 0.287% (inactive) | 17.2% | 15% | inactive | inactive | inactive | inactive | > 11.4 µM (inactive) |  |  |  |  | 
11 | COc1cccc(Nc2ncc3ncc(=O)n(CCc4ccccc4)c3n2)c1 |  | 4.6% (inactive) | -3.68% (inactive) | > 9.22 µM (inactive) | > 46 µM (inactive) | inactive |  | -5.96% (inactive) | -10.9% | -19.1% | 0.1 µM (active) | 0.282 µM (active) | inactive | inactive | > 11.4 µM (inactive) |  |  |  |  | 
